Most compounds without a hit are left out; they make up all but 3.3% or so of the library.
Pol III holo inh: blocks replication by bacterial DNA polymerase III holoenzyme | reconstituted DNA polymerase III holoenzyme replication, biochemical | Potency, µM (highest dose often 57.1 µM), for the others: top-dose activity change, negative = inhibition | 71,000 tested, 0.25% active | AID 603; further: potency means the concentration at half of the fitted maximal effect; on the % scale 0 is the no-effect control and ±100 the full control effect
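Reconstituted *E. coli* holoenzyme (0.35 nM Pol III, 1 nM beta, 154 nM SSB, 2 nM primase) was preincubated with compound for 15 min at RT. Synthesis on 1.4 nM ssM13Gori ran 35 min, then was stopped with PicoGreen/EDTA and read as dsDNA fluorescence.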
Tau filament bind: tau filament binding | P10636 | recombinant tau filaments, thioflavin S fluorescence, 15 h; filaments grown with octadecylsulfate alongside compound | Potency, µM (doses to about 57.1 µM), without a hit: top-dose activity change, negative = inhibition | 71,000 tested, 2% active | AID 596;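 further: potency means the concentration at half of the fitted maximal effect; on the % scale 0 is the no-effect control and ±100 the full control effect; actives lower thioflavin S fluorescence by blocking filaments or displacing dye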
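Thioflavine S fluorescence (ex 450, em 510 nm) reports filaments formed from 1 uM human tau plus 30 uM ODS over 15 h at 37 C (10 mM HEPES pH 7.4, 100 mM NaCl, 5 mM DTT); compounds displacing dye or blocking filaments lower signal.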
Hsp90 Hop PPI: changes Hsp90-Hop TPR2A binding signal, up or down | AlphaScreen TPR2A-His6 binding biotin-Hsp90 C-terminal peptide | Potency, µM (series often up to 57 µM), inactives show at the top dose activity change, negative = inhibition | 71,000 tested, 0.44% active; active means well fitted curve in either direction with a large enough effect; inconclusive means small, poorly fitted or top-dose-only effect, or another doubt; further: potency means the concentration at half of the fitted maximal effect; on the % scale 0 is the no-effect control and ±100 the full control effect
ALOX15 inhib: blocks human 15-lipoxygenase activity | purified 15hLO-1, xylenol orange hydroperoxide absorbance | 74,000 tested, 1.4% active | P16050 | Potency, µM (top dose mostly 57.1 µM), inactives show at the highest dose activity change, negative = inhibition, hits mostly inhibitors; further: potency means the concentration at half of the fitted maximal effect; on the % scale 0 is the no-effect control and ±100 the full control effect; nearly all actives have a fitted effect of over 55% in size
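Readout: Fe(III)-xylenol orange absorbance, 573-to-405 nm ratio as reaction progress. Enzyme 40 nM purified human 15hLO-1, substrate 50 uM arachidonic acid, 6 min RT after 15 min compound preincubation; Hepes pH 7.5 buffer with Triton X-100.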
YjeE inh: YjeE (TsaE) inhibition, E. coli; Potency, µM; 71,000 tested, 0.05% active; purified YjeE enzyme, qHTS inhibition assay
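Purified YjeE (10 uM) with BODIPY Texas Red-labeled ADP probe (2 uM); compounds pin-transferred, 15 min at room temperature. Binding inhibition read as decreased fluorescence polarization; ADP titration as control.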
Starred values were filed as active, the others as inactive; i = inactive; ? = inconclusive; · = not tested or not shown; [ ] = remark or other dose. Unless noted, the call rests on the fitted dose curve; in most records, active means well fitted curve in the direction sought with a large enough effect; inconclusive means small, poorly fitted or top-dose-only effect, or another doubt; inactive means no such curve, though single readings can be large; an effect the other way counts as inactive or inconclusive.

SMILES	Pol III holo inh	Tau filament bind	Hsp90 Hop PPI	ALOX15 inhib	YjeE inh
CC(=O)Nc1cc(CN2CCCCC2)c(O)c2ncccc12	-4.7%[11.4 µM]	-13.0%[11.4 µM]	3.98µM*	51.7%[11.4 µM]	i
N/N=C1/CC(=O)NC(=O)N1	3.0%[11.4 µM]	2.4%[11.4 µM]	-1.3%[11 µM]	5.4%[11.4 µM]	i
CCN1/C(=C\C(C)=O)Sc2ccc(OC)cc21	-6.7%	-6.0%	-3.3%	·	i
C=Cc1c(C)c2cc3[nH]c(cc4nc(cc5nc(cc1[nH]2)C(C)=C5CCC(=O)O)C(CCC(=O)O)=C4C)c(C)c3C=C	-16.6%	5.01µM*	?	?	?
Cc1cc(OCCCCCNCCO)cc(C)c1Cl	-6.5%[11.4 µM]	2.51µM*	1.2%[11 µM]	-28.8%[11.4 µM]	i
CCCCCCC1=Cc2cc(OC)c(OC)cc2C(C2(C(=O)OCC)CCCC2=O)O1 (stereo not drawn)	·	·	·	5.0%[11.4 µM]	·
Cc1cc(C(=O)CSc2nnc(-c3ccco3)o2)c(C)n1Cc1ccco1	-23.6%	34.3%	-8.7%	25.1µM*	i
CC(=O)O[C@@H]1[C@H]([N+]2(C)CCCCC2)C[C@@H]2[C@@H]3CC[C@@H]4C[C@@H](OC(C)=O)[C@H]([N+]5(C)CCCCC5)C[C@@]4(C)[C@H]3CC[C@]21C	-0.9%	-3.4%	-1.0%	6.6%	i
CN(C)CC(=O)N1c2ccccc2CCc2ccc(NC(=O)c3ccc(N)cc3)cc21	0.5%	15.8µM*	-16.7%	-5.9%	i
Cc1ccc(C2NC(=O)c3c(sc4c3CCN(C)C4)N2)o1 (stereo not drawn)	-7.1%	i	-10.9%	3.16µM*	i
CNc1ncnc2c1ncn2[C@H]1C[C@@H](OP(=O)(O)O)[C@H](COP(=O)(O)O)O1	-3.6%	-7.6%	-17.9%	4.6%	i
N#Cc1cc2c(nc1SCc1cccnc1)CCCC2	-9.3%	10.9%	3.7%	15.8µM*	i
CC[N+](CC)(CC)CCOc1ccc(/C=C\c2ccccc2)cc1	-2.8%	-63.4%	-10.4%	15.8µM*	i
CCN1CCN(Cc2ccc(NC(=O)Nc3ccccc3OC)cc2)CC1	-5.6%	1.0%	?	3.16µM*	i
COC(=O)c1cc(NCc2cccs2)ccc1N1CCOCC1	-5.4%	-13.3%	-3.3%	20µM*	i
CC(C)c1cccc2c([Si](C)(C)C)c3c(nc12)-c1cccc(=O)n1C3	-1.6%	13.6%	?	·	i
O=S(=O)(O)c1cc(N=Nc2cccc3ccccc23)c(O)c2ncccc12	-12.8%[11.4 µM]	?	?	11.2%[11.4 µM]	i
O=C1C2C3C=CC(C3)C2C(=O)N1CNc1ccc(O)cc1 (stereo not drawn)	-13.2%	15.8µM*	-12.0%	?	i
C[N+]1([C@H](CO)Cc2c[nH]c3ccccc23)Cc2ccccc2C1	-11.0%[11.4 µM]	11.3%[11.4 µM]	-0.2%[11 µM]	18.7%[11.4 µM]	i
O=C(/C=C\c1ccc(O)c(O)c1)O[C@H]1C[C@@](O)(C(=O)O)C[C@H](O)[C@@H]1O	-7.0%	?	-5.2%	·	i
Cc1noc(C)c1-c1nc(Nc2ccc(F)cc2)c2ccccc2n1	-6.6%	-15.8%	1.4%	15.8µM*	i
C=CCSc1nc2c(N)ncnc2n1[C@@H]1O[C@H](CO)[C@@H](O)[C@@H]1O	-5.3%[11.4 µM]	4.0%[11.4 µM]	-4.2%[11 µM]	4.9%[11.4 µM]	i
COc1ccc2[nH]cc(CCNc3ncncc3-c3ccoc3)c2c1	-2.8%	-29.4%	-14.3%	1.6%	i
Cc1nc(NCc2ccccc2)c2nc(-c3ccccc3)n(CCN3CCOCC3)c2n1	0.8%	7.4%	-5.2%	20µM*	i
COC(=O)[C@H](CCSC)NC(=O)C/C=C\[C@@H](C)[C@@H](CO)OC	·	·	·	5.5%[11.4 µM]	·
SMILES	Pol III holo inh	Tau filament bind	Hsp90 Hop PPI	ALOX15 inhib	YjeE inh
C[C@@H]1CC[C@H]2C(=O)NC[C@@H](O)CN2[C@@H]1c1ccc(Br)cc1	·	·	·	2.7%[11.4 µM]	·
COc1ccc(NC(=O)Cc2cccs2)c(OC)c1	-4.9%[11.4 µM]	3.16µM*	-7.3%[11 µM]	-29.9%[11.4 µM]	i
COc1cccc(Nc2nc(-c3sc(N)nc3C)cs2)c1	-7.1%	12.6µM*	?	-1.0%	i
COc1ccccc1C(=O)n1nc(-c2ccc(Cl)cc2)nc1N	-6.4%	-9.9%	-1.9%	12.6µM*	i
CC1=C/C(=C(/c2ccc(O)c(C)c2)c2ccccc2C(=O)O)C=CC1=O	-12.9%[11.4 µM]	3.4%[11.4 µM]	-2.2%[11 µM]	-14.0%[11.4 µM]	i
Cc1cc(C(=O)OCC(=O)N2CCN(c3ccccc3)CC2)c2ccccc2n1	-6.0%	12.6µM*	-8.7%	-4.3%	i
COc1ccc(/C=N/NC(=O)c2cc(-c3ccc(Cl)cc3)n[nH]2)cc1OC	·	·	·	-3.9%	·
CO[C@H]1COC(=O)[C@H](C)NC(=O)[C@@H](C)COC(=O)[C@H]2CCCN2C(=O)C/C=C\[C@H]1C	·	·	·	20.6%[11.4 µM]	·

Assay outcomes from PubChem BioAssay.
